These results are taken from PubChem BioAssay (EPA / NIEHS).

Molecules are shown by their SMILES. A structure can be active in one record and inactive in another. The source made the active and inactive calls. The calls were made as follows: active = hit-call score of the fitted dose curve at least 0.9, where 1 is the maximum; inactive = score below 0.9.

The nature of the test: ATG_FoxO_CIS: Attagene CIS-FACTORIAL HepG2 Assay for human Forkhead box O (FoxO) (AID 2282943). To be noted: HepG2 Attagene cis-reporter, FoxO element, mRNA; actives raise or lower the signal. As for the experimental part: ATG_CIS is a cell-based, multiplexed-readout assay that uses HepG2, a human liver cell line, with measurements taken at 24 hours after chemical dosing in a 24-well plate.ATG_FoxO_CIS is one of 52 assay component(s) measured or calculated from the ATG_CIS assay. It is designed to make measurements of mRNA induction, a form of inducible reporter, as detected with fluorescence intensity signals by Reverse transcription polymerase chain reaction (RT-PCR) and Capillary electrophoresis technology.Data from the assay component ATG_FoxO_CIS was analyzed into 1 assay endpoint. This assay endpoint, ATG_FoxO_CIS, was analyzed with bidirectional fitting relative to DMSO as the negative control and baseline of activity. Using a type of inducible reporter, measures of mRNA for gain or loss-of-signal activity can be used to understand the reporter gene at the transcription factor-level as they relate to the gene FOXO1 and FOXO3. Furthermore, this assay endpoint can be referred to as a primary readout, because this assay has produced multiple assay endpoints where this one serves a reporter gene function. To generalize the intended target to other relatable targets, this assay endpoint is annotated to the dna binding intended target family, where the subfamily is forkhead box protein.
Human liver HepG2 cells are transiently transfected with multiple reporter transcription units (MRTUs) in 6-well plates using FuGene 6 reagent (Roche; 3 ml FuGene/1 mg DNA). The MRTU constructs are regulated by a cis-regulating element (promoter). […] A major difference between the CIS and TRANS system is that in CIS activities of endogenous TFs are measured, whereas the TRANS assay evaluates changes in activities of exogenous, chimeric NR-Gal4 proteins. […] At the end of 24 hour incubation, total RNA was isolated using TriZol reagent (Invitrogen). The isolated RNA is then reverse-transcribed using oligo(dT) primer and Mo-MLV reverse transcriptase (Invitrogen) with DNAse I (Ambion) treatment for 30 min. The one-tenth of the produced cDNA was amplified by PCR using Taq DNA polymerase (Invitrogen) and two reporter sequence-specific primers. The PCR products were fluorescently labeled by primer extension with 6-arboxyfluorescein (6-FAM) 5'-labeled reporter sequence-specific primer (2 min at 95 C, 20 s at 68 C and 10 min at 72 C) and these products were digested with 5U of HpaI (New England Biolabs) for 2h at 37 C. The fragments were purified using Qiaquick PCR columns (Qiagen), analyzed on an ABI 3130xL genetic analyzer (Applied Biosystems) with peak positions identified by using a set of X-rhodamine (ROX)-labeled MapMarker1000 molecular weight standards (BioVentures). The raw capillary electrophoresis data was processed using Attagraph software (Attagene).
For the compound `CNNCc1ccc(C(=O)NC(C)C)cc1`, the compound was classed as inactive.
On the same count and under the same terms, next, `Cc1ccccc1OCC(=O)O`: “inactive”; `CCCCCc1ccc(O)cc1`: “inactive”; `COC(=O)C(F)(F)C(F)(F)C(F)(F)F`: “inactive”.
In the case of `CN(CCO)S(=O)(=O)C(F)(F)C(F)(F)C(F)(F)C(F)(F)C(F)(F)C(F)(F)C(F)(F)C(F)(F)F`, the call was inactive.
Still for that read-out and setting: next, `CCCCCCCCCCCC[N+](C)(C)CCCCCCCCCCCC`: “inactive”; `O=C1OC(=O)C(F)(F)C1(F)F`: “inactive”; `C=C(c1ccc(C(=O)O)cc1)c1cc2c(cc1C)C(C)(C)CCC2(C)C`: “inactive”.
Turning to `FC(F)(F)N1C(F)(F)C(F)(F)OC(F)(F)C1(F)F`, the call was inactive.
In the case of `Cc1ccc(C)c(S(=O)(=O)O)c1`, the result was inactive.
As a reminder, the AC50 is the concentration giving half of the maximal activity seen. For `NC(=NCCCCCCN=C(N)/N=C(\N)Nc1ccc(Cl)cc1)/N=C(\N)Nc1ccc(Cl)cc1`, the compound was called inactive and the AC50 was 22.9 µM (active).
As for `CC=O`, the call was inactive.
The same measure, in the same setting: next, `c1cnc2c(c1)ccc1cccnc12`: “inactive”.
On the same count and under the same terms, next, `OCCN1CN(CCO)CN(CCO)C1`: “inactive”.
Still for that read-out and setting: next, `CCOC(OCC)C(=O)c1ccccc1`: “inactive”; `Cc1ccc(S(=O)(=O)O)cc1`: “inactive”; `COc1ccc(C#N)cc1`: “inactive”.
`CCCCCCCCCCCC(=O)NCCCN(C)C`: the AC50 is 20.3 µM (active).
Take `O=C(OC(=O)C(F)(F)C(F)(F)F)C(F)(F)C(F)(F)F`: the outcome was inactive.
In the case of `CCCCCCCCCCCC`, the result was inactive.
Still for that read-out and setting: next, `CC(C)[C@@H]1CC[C@@H](C)C[C@H]1O`: “inactive”.
Still for that read-out and setting: next, `c1ccc(CNc2ncnc3c2ncn3C2CCCCO2)cc1` (stereo not given): “inactive”; `CCCCC(CC)C(=O)O` (stereo not given): “inactive”.
Same read-out and setting: next, `CCOCCOCC`: “inactive”; `C=CC(=O)OCCC(F)(F)C(F)(F)C(F)(F)C(F)(F)C(F)(F)C(F)(F)C(F)(F)C(F)(F)F`: “inactive”.
For `CC(C)c1c(C(=O)Nc2ccccc2)c(-c2ccccc2)c(-c2ccc(F)cc2)n1CC[C@@H](O)C[C@@H](O)CC(=O)O`, the compound was classed as inactive.
In the case of `COC(O)c1ccccc1` (stereo not given), the result was inactive.
The same measure, in the same setting: next, `Oc1c(Cl)cc(Cl)cc1Sc1cc(Cl)cc(Cl)c1O`: “inactive”.
Consider `O=C(O)CCC(F)(F)C(F)(F)C(F)(F)C(F)(F)C(F)(F)C(F)(F)F`, for which the call was inactive.
Still for that read-out and setting: next, `Nc1ccn([C@@H]2O[C@H](CO)[C@@H](O)C2O)c(=O)n1` (stereo not given in full): “inactive”; `Nc1ccc(O)c(C(=O)O)c1`: “inactive”.
Regarding `O=C(NCc1ncc(C(F)(F)F)cc1Cl)c1c(Cl)cccc1Cl`, the compound was classed as inactive.
On the same count and under the same terms, next, `CCO[Si](CCC1CCC2OC2C1)(OCC)OCC` (stereo not given): “inactive”; `CCN(CCC#N)c1ccccc1`: “inactive”.
Same read-out and setting: next, `Oc1ccc(Cc2ccccc2O)cc1`: “inactive”; `Cn1sccc1=O`: “inactive”; `CC(C)(c1ccc(Oc2ccc(N)cc2)cc1)c1ccc(Oc2ccc(N)cc2)cc1`: “inactive”.
For `O=P(O)(O)CCC(F)(F)C(F)(F)C(F)(F)C(F)(F)C(F)(F)C(F)(F)C(F)(F)C(F)(F)F`, the result was inactive.
Consider `CCCCC(CC)C(=O)OCCOCCOCCOCCOC(=O)C(CC)CCCC` (stereo not given), for which the result was inactive.
